{"source": "the supplement of paper PMC11417369", "note": "± gives the standard deviation of the averaged measurements. Over roughly 25,000 sequences, “ln(normalized median fluorescence intensity)” has its median near 7.9; the highest 2% begin near 11. The sample as a whole holds a higher share of the highest values than the screen did."}
{"test_system": "PfAP2-I AP2 domain 3 (GST-tagged)", "experiment": "gcPBM binding intensity (ln(normalized median fluorescence intensity)); higher = stronger DNA binding", "procedure,_shortened": "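For binding intensity, the highest Masliner-normalised natural-log median intensity across replicate spots of either probe orientation was taken. Protein bound to the array was stained with Alexa488 anti-GST antibody and scanned at 488 nm. The protein, GST-tagged P. falciparum DNA-binding domains from E. coli at about 25 μg on average, had been applied for 1 h to an Agilent 4 × 180k array of primer-extended double-stranded 36-bp intergenic genomic probes and negative controls.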"}
{"sequence": "TTATTTTTGTTTTGAAGTACAAAAAAATATATTCTT [XGTACX_site6416]", "gcPBM binding intensity (ln)": "7.63 ± 0.34"}
{"sequence": "TAAAACACTCATGGCACACATAAAACATTTTTATGA [CACACA_site3574]", "gcPBM binding intensity (ln)": "8.18 ± 0.24"}
{"sequence": "CCATTAAGACACATTGCACACGTGCACCCATAGAAA [CACACA_site4388]", "gcPBM binding intensity (ln)": "10.79 ± 0.021"}
{"sequence": "TACTATTTTTATAATACACACATATATTTGTGATAT [CACACA_site1775]", "gcPBM binding intensity (ln)": "7.84 ± 0.44"}
{"sequence": "ATATTACACATATATGCACACATTGTAGTTATTTAT [CACACA_site8843]", "gcPBM binding intensity (ln)": "9.34 ± 0.26"}
{"sequence": "ATAATTTCATAATACGTGCACATAATATATAAAAAA", "gcPBM binding intensity (ln)": "11.385 ± 0.007"}
{"sequence": "AATGCTATCATTAATGCACACATTTAAAATTAATAT [CACACA_site3548]", "gcPBM binding intensity (ln)": "11 ± 0.55"}
{"sequence": "GTATATCATTTTGGGGTGCTTAAAAATAATGAATAC", "gcPBM binding intensity (ln)": "10.4 ± 0.46"}
{"sequence": "TGTGAAAATTATGGGGCATGCAATACTTTAAAAATA [TGCATGCA_site653]", "gcPBM binding intensity (ln)": "7.98 ± 0.72"}
{"sequence": "TACAGAAATTTATATATATATATATATATATATATA [XGTACX_negctrl_site209]", "gcPBM binding intensity (ln)": "9.39 ± 0.54"}
{"sequence": "AAAAAATTAAATAATTACAAAAAAATAAAATAAAAA [GTGCAC_negctrl_site638]", "gcPBM binding intensity (ln)": "7.5 ± 0.59"}
{"sequence": "AATATAATATAATGCACACATAAAAAAAAAAAAATC [CACACA_site1303]", "gcPBM binding intensity (ln)": "11 ± 0.64"}
{"sequence": "ATCGGTAATATTAACACACACATTTATATATATTTA [CACACA_site1084]", "gcPBM binding intensity (ln)": "8.02 ± 0.41"}
{"sequence": "AGATTATATAAAAAAGTGCATATTTTCATTTTTTTT [GTGCAC_site9448]", "gcPBM binding intensity (ln)": "9.07 ± 0.13"}
{"sequence": "AATAATGAAACAGGAAAAAAATATTGTTAAAATGTA [XGTACX_negctrl_site400]", "gcPBM binding intensity (ln)": "7.95 ± 0.78"}
{"sequence": "TACAACAATTTTTGCACACACCAAAACATAAAATAA [CACACA_site4964]", "gcPBM binding intensity (ln)": "9.15 ± 0.22"}
{"sequence": "AAAAATAGAATAAATACACACCCGTGTAACGGATTT [CACACA_site3372]", "gcPBM binding intensity (ln)": "7.29 ± 0.93"}
{"sequence": "TATAAATATACAAAGGTGCATAAAAAGTTATGTTTT [GTGCAC_site9832]", "gcPBM binding intensity (ln)": "11.2 ± 0.26"}
{"sequence": "TATATGTTTTATAGTACACACATAAATGGACATACT [CACACA_site2191]", "gcPBM binding intensity (ln)": "7.83 ± 0.33"}
{"sequence": "ATACATATATGTGTGTGTACATAAATGTATATATTT [XGTACX_site6242]", "gcPBM binding intensity (ln)": "7.93 ± 0.38"}
{"sequence": "AATTAATGGTTAAAGGTGCACAATACATATATTACA [GTGCAC_site9943]", "gcPBM binding intensity (ln)": "11.32 ± 0.035"}
{"sequence": "TTATATTATATATATAGTACACATGTAATATTTCAA [XGTACX_site1791]", "gcPBM binding intensity (ln)": "7.76 ± 0.35"}
{"sequence": "GGAAGCTAATTACACACATGCATATTTTTTTTTCAA [TGCATGCA_site548]", "gcPBM binding intensity (ln)": "8.16 ± 0.83"}
{"sequence": "TACAAACACCCATATACACACAAAAAAAAAATAAAA [CACACA_site5421]", "gcPBM binding intensity (ln)": "7.78 ± 0.31"}
{"sequence": "ATATGCACTCATTGTGCACACGCATATTACGAAAAG [CACACA_site2637]", "gcPBM binding intensity (ln)": "11 ± 0.35"}
{"sequence": "TCTTTCAATATTAATGCATGTTAATAATAAATTTTA [TGCATGCA_site448]", "gcPBM binding intensity (ln)": "7.96 ± 0.57"}
{"sequence": "TTCTGACCAATGCTATAAAATAATACAAAAGAAAAA [GTGCAC_negctrl_site3]", "gcPBM binding intensity (ln)": "7.83 ± 0.35"}
{"sequence": "AAATATATGTTATATGTGCACTTTTTTTTTTTTTTT [GTGCAC_site9667]", "gcPBM binding intensity (ln)": "10.21 ± 0.035"}
{"sequence": "AATAAATAAATAAGTACACACATATAAATATAAATA [CACACA_site6271]", "gcPBM binding intensity (ln)": "7.91 ± 0.25"}
{"sequence": "GTTTTAACAAAATTAGTGCATTTATCAATTATATAA", "gcPBM binding intensity (ln)": "10.5 ± 0.14"}
{"sequence": "ACTATTAAGAATAAAGAAATATGTAATTGTATTTAA [CACACA_negctrl_site516]", "gcPBM binding intensity (ln)": "7.43 ± 0.59"}
{"sequence": "TTTTGATATAAATATTAGATTAATAAATAAAAAAAT [CACACA_negctrl_site1635]", "gcPBM binding intensity (ln)": "7.8 ± 0.39"}
{"sequence": "ATTATGCACGGACACACACACACACCCCTAAAAAAT [CACACA_site5426]", "gcPBM binding intensity (ln)": "10.4 ± 0.49"}
{"sequence": "ATTTTTAATATTATTACACACACTAATAAAAAAAAA [CACACA_site8265]", "gcPBM binding intensity (ln)": "7.96 ± 0.27"}
{"sequence": "AATATAAAAATGCACACACACAAAAAAAAAAAAAAA [CACACA_site6546]", "gcPBM binding intensity (ln)": "9.03 ± 0.16"}
{"sequence": "ATAAAGAATATAAATACACACTTAAATATAGATTAT [CACACA_site7804]", "gcPBM binding intensity (ln)": "7.6 ± 0.45"}
{"sequence": "TTTTATTTCTTTGCACCATTTTAAATACAAACAAAT [CACACA_negctrl_site1553]", "gcPBM binding intensity (ln)": "11.1 ± 0.79"}
{"sequence": "CATGACATATCCTGTAGTACAACGTATATATAAGAT [XGTACX_site2577]", "gcPBM binding intensity (ln)": "7.8 ± 0.61"}
{"sequence": "AAAAATAGGAACCAATATCCAACGTGACTTTATAAT [CACACA_negctrl_site1011]", "gcPBM binding intensity (ln)": "7.68 ± 0.81"}
{"sequence": "AATTTATTTTTAAAAAGTACATACTTAAGAAAACGA [XGTACX_site3660]", "gcPBM binding intensity (ln)": "8.12 ± 0.29"}
{"sequence": "TTAGTAAATACATTTGCACACATTATTTTTTAACAT [CACACA_site5448]", "gcPBM binding intensity (ln)": "9.36 ± 0.11"}
{"sequence": "AAAAAAAAAAAAAAGGTGCATACTTTGAATTAATAT [GTGCAC_site9401]", "gcPBM binding intensity (ln)": "9.87 ± 0.17"}
{"sequence": "GGTTACATTTTATTTTGTACATAAAAATTTTTATTT [XGTACX_site218]", "gcPBM binding intensity (ln)": "8.15 ± 0.53"}
{"sequence": "TAATGGATTATACGTGCACACATATATACAAATAAA [CACACA_site8116]", "gcPBM binding intensity (ln)": "10.97 ± 0.035"}
{"sequence": "ATTAAAAAAAAAAGTATACACACTTCTTAATGTCAA [CACACA_site1244]", "gcPBM binding intensity (ln)": "7.39 ± 0.47"}
{"sequence": "CAAACCCACCAACACACACACACAAAAATGATTAAA [CACACA_site2432]", "gcPBM binding intensity (ln)": "8.03 ± 0.23"}
{"sequence": "AGTGCATAATATTTATGTACGTATCACATATATTTT [XGTACX_site5166]", "gcPBM binding intensity (ln)": "11.3 ± 0.83"}
{"sequence": "ACACGTTTATATAAAAAATTAAAATTTTTCTTATTT [CACACA_negctrl_site1523]", "gcPBM binding intensity (ln)": "7.95 ± 0.32"}
{"sequence": "TATTTTTCCATAAAAATTTATATAGAAACAAATAAT [GTGCAC_negctrl_site103]", "gcPBM binding intensity (ln)": "7.75 ± 0.46"}
{"sequence": "TTTTGTTTTTGTAGAGTGCATAAAGAAGATATGTAT", "gcPBM binding intensity (ln)": "11.1 ± 0.86"}
{"sequence": "ATAATTATTCTTATGGTGCACTGAATATACATGTTG [GTGCAC_site9760]", "gcPBM binding intensity (ln)": "11.1 ± 0.47"}
{"sequence": "ACTACAAGGCAATACAGTACATATAAATGTCATAAT [XGTACX_site8468]", "gcPBM binding intensity (ln)": "7.85 ± 0.45"}
{"sequence": "TTTGGGTATACACATACATGCATGTCCTTATATATA [TGCATGCA_site84]", "gcPBM binding intensity (ln)": "7.86 ± 0.63"}
{"sequence": "TATTAATGATAAGAATATTTTATATGATACATGCAT [CACACA_negctrl_site923]", "gcPBM binding intensity (ln)": "7.46 ± 0.68"}
{"sequence": "AATATTGCACCATTTTGTACATAATATATTCAAATA [XGTACX_site475]", "gcPBM binding intensity (ln)": "11.7 ± 0.74"}
{"sequence": "ATTATTTGTTTAATGAGTACGAAGACAAATTTTACC [XGTACX_site5223]", "gcPBM binding intensity (ln)": "8.12 ± 0.49"}
{"sequence": "CATTTTGTTTTAAAGTGTACATTATGTAATATAAAA [XGTACX_site647]", "gcPBM binding intensity (ln)": "7.84 ± 0.43"}
{"sequence": "AAATTAAAGGCATAAAAGAAAATATTTAATAAAAAA [CACACA_negctrl_site1689]", "gcPBM binding intensity (ln)": "7.71 ± 0.73"}
